Compound activity from PubChem BioAssay.
IDE act: activators of human insulin-degrading enzyme in cells | P14735 | 340,000 compounds, 0.073% hits | activation, % at 5.96 µM | AID 493087 | HEK cells, FAbeta-B cleavage, fluorescence polarization; 0% vehicle, 100% cell-free pure enzyme wells;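 active = activation above the mean of all tested compounds plus 3 SD, set per screening campaign, cut at about 17% in these data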
Target sequence (P14735 whole entry, looked up): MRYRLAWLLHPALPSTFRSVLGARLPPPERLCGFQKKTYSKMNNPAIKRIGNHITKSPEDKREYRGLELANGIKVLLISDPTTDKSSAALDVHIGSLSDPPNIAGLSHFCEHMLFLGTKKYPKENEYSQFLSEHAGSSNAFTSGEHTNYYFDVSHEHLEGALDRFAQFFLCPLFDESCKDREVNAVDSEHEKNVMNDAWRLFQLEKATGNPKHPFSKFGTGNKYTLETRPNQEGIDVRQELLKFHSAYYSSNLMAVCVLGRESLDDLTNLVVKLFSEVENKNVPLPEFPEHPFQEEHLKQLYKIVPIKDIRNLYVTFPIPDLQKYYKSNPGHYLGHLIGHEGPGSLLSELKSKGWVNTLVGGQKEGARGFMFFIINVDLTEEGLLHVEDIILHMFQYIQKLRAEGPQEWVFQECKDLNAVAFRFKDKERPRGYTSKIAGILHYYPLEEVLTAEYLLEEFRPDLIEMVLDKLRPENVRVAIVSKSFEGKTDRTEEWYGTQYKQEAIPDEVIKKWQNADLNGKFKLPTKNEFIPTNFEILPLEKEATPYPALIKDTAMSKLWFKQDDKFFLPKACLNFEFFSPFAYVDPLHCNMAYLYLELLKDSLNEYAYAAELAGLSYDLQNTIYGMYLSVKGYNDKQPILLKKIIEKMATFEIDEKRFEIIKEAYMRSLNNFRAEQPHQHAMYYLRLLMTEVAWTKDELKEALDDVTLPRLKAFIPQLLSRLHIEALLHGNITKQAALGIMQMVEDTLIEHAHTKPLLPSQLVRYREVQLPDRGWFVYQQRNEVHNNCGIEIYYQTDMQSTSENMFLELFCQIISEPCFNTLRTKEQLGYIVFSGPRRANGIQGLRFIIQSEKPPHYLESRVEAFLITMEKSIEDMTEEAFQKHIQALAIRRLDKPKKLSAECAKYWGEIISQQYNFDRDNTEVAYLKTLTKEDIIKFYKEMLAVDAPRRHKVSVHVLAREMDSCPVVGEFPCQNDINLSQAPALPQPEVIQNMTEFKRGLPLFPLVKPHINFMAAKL
HDAC3 inhib: inhibitors of human histone deacetylase 3. O15379. recombinant HDAC3, fluorogenic peptide/trypsin coupled, fluorescence. inhibition, % at 8.3 µM. 320,000 compounds, 0.15% hits; in the data active = inhibition above about 26%, passing the limit was not always enough
LANA-H2A inh: blocks KSHV LANA binding to histone H2A/H2B. cell-free LANA-H2A/H2B peptide, fluorescence polarization. inhibition, % (no concentration beside the values). 320,000 compounds, 0.6% hits. AID 2629; in the data active = inhibition mostly above about 10%, no sharp cut-off; inactive = mostly below about 6.7%
IDE inh: inhibits human insulin-degrading enzyme in HEK cells | P14735 | FAbetaB cleavage, fluorescence polarization | inhibition, % at 5.59 µM | 320,000 compounds, 0.41% hits | AID 434962;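 active = percent inhibition above the average of all tested compounds plus 3 SD, set per screening campaign, cut at about 16% in these data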;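 also: IDE supplied by intact live HEK cells; FP after avidin binding of uncleaved biotin substrate so inhibition keeps polarization high; 0% = DMSO wells and 100% = 60 µM reference IDE inhibitor Ii1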
* marks the source's active call; other numbers are inactive results; / = no result shown; + = active, no number. An excerpt weighted towards active compounds, which were near 1.1% of everything screened.

SMILES	IDE act	HDAC3 inhib	LANA-H2A inh	IDE inh
Cc1ccc(SCc2cc(=O)[nH]c(N3CCOCC3)n2)cc1	-6	-17	17*	9
CCCCCCCc1c(O)nc(SCC(=O)O)[nH]c1=O	3	0	48*	1
Cc1cccc(C(=O)OCC(=O)Nc2ccc3c(c2)OCCO3)c1O	4	-13	-5	5
CC1C(=O)Nc2ccccc2N1C(=O)c1ccc(F)cc1 (stereo not drawn)	-4	0	3	7
CC1CCCN(Cc2nc3c(c(=O)n(C)c(=O)n3C)n2CC(N)=O)C1 (stereo not drawn)	5	-5	13*	-4
Cc1ccc(-c2nnc(SCC(=O)N/N=C/c3ccc(C(=O)O)cc3)n2C2CCCCC2)cc1	2	1	12*	-2
O=C(Nc1ccc(S(=O)(=O)Nc2cnc3ccccc3n2)cc1)c1cc(F)c(F)cc1Cl	6	-4	22*	2
CCc1ccccc1NC(=O)c1cnn(-c2ccccc2)c1C	-1	-2	0	-3
Cc1ccc(S(=O)(=O)N2CCN(CC(=O)Nc3ccccc3C(=O)NC3CC3)CC2)cc1	-2	/	/	/
CC(C)(C)CC(C)(C)c1ccc(OCCOCC[N+](C)(C)Cc2ccccc2)cc1	6	40*	7	0
Cc1ccc(C(=O)OCC(=O)N(Cc2ccccc2)C(C)C)cc1C	3	5	-4	1
CN(C(=O)c1ccc2c(c1)OCCO2)c1c(N)n(Cc2ccccc2)c(=O)[nH]c1=O	3	15	-1	-1
CN(C)/C=C1\C=C2C(=O)c3ccccc3N2C1=O	46*	10	150*	12
Cc1cn2c(=O)c(C(=O)N3CCN(c4ccccc4F)CC3)cnc2s1	0	0	-2	-6
CCN(CC(=O)NC(C)(C)C)C(=O)c1ccc2c(c1)S(=O)(=O)c1ccccc1C2=O	0	-4	-2	-2
COc1cc(/C=N/Nc2nc3ccccc3[nH]2)ccc1O	-2	6	-2	6
CCOc1ccc(N=C(C)C2=C(O)c3ccccc3C2=O)cc1	-11	13	0	4
COCC(=O)N1CCC(Oc2ccc(C(=O)N3CCCCCCC3)cc2)CC1	2	-5	9	8
Cc1ccsc1/C=C(\CC(=O)O)c1nc2ccccc2o1	2	2	5	1
CC(=O)N1CCC(N2CCN(c3ccccc3F)CC2)CC1	4	-2	17*	-7
CCCCN1C(=O)/C(=C/C=C2\Oc3ccccc3N2CC)SC1=S	-150	/	/	/
COc1ccc(C2C=C(c3ccc(Br)cc3)Nc3nc(N4C(=O)CCC4=O)nn32)cc1 (stereo not drawn)	-19	4	10	29*
COC(=O)c1c(C(=O)OC)c(-c2ccc(OC)cc2)n2c1CS(=O)(=O)C2	-1	2	-2	6
CCOc1ccccc1NC(=O)C(OC(=O)c1ccc(NC(=O)CC#N)cc1)c1ccccc1 (stereo not drawn)	4	11	0	2
CCC/C(O)=C1\C(=O)CC(C)(C)CC1=Nc1ccccc1O	-1	5	0	2
SMILES	IDE act	HDAC3 inhib	LANA-H2A inh	IDE inh
O=C(CNC(=O)C1COc2ccccc2O1)N/N=C\c1ccc(Br)cc1 (stereo not drawn)	3	-4	-6	3
CCn1cc(C(=O)OCC(=O)c2cc(C)n(-c3cccc(C(F)(F)F)c3)c2C)c(=O)c2ccc(C)nc21	6	10	54*	-7
O=C(CC1C(=O)NCCN1Cc1cccc(F)c1)NCCCN1CCCC1=O (stereo not drawn)	0	6	15*	5
CCOC(=O)CNC(=O)c1cccnc1	6	-10	-1	0
O=C(CSc1n[nH]c(-c2ccncc2)n1)Nc1ccccc1	2	0	-7	-2
Cc1[nH]c(=S)[nH]c(=O)c1CCCO	5	-16	18*	2
Cc1ccc(S(C)(=O)=NC(=O)NC(=O)c2c(F)cccc2Cl)cc1 (stereo not drawn)	2	-2	1	0
COc1ccc(CCNC(=O)/C=C/c2ccco2)cc1	-4	-3	0	1
CCOc1ccc(NC(=O)CSc2nnc(CNC(=O)c3ccco3)o2)cc1	-1	2	3	0
Cc1cccnc1NC(=O)CCC(=O)c1cccs1	2	-1	25*	-3
O=C(Nc1oc2ccccc2c(=O)c1-c1ccc(Cl)cc1)c1ccco1	5	4	2	4
CCC/C(=N/NC(=O)c1cccc(Cl)c1)c1ccccc1	2	6	14*	2
O=C1CC(c2c[nH]c3ccccc23)C(=O)N1 (stereo not drawn)	2	4	30*	0
O=C(NC1CCCCC1)NC1(C(=O)N2CCN3CCCC3C2)CCCCC1 (stereo not drawn)	2	1	29*	9
Cc1ccc(S(=O)(=O)N2CCN(C(=O)CC(C)n3cncn3)CC2)cc1C (stereo not drawn)	3	0	25*	4
O=C(/C=C/Nc1nccs1)C(F)(F)Cl	-6	54*	-2	5
CCOc1ccccc1C(=O)OCC(=O)Nc1ccc(N2CCCCC2)cc1	8	0	-1	10
CC(=O)[C@]1(O)Cc2c(O)c3c(c(O)c2[C@@H](O[C@H]2C[C@H](N)[C@H](O)[C@H](C)O2)C1)C(=O)c1ccccc1C3=O	/	8	49*	1
O=C(NNC(=O)c1ccco1)c1cccc(Br)c1	0	2	-4	-2
COc1ccccc1C1C(C(=O)c2sc(C)nc2C)=C(O)C(=O)N1CCN1CCOCC1 (stereo not drawn)	4	10	17*	3
CCOc1ccc(C(=O)NC(C(=O)NCCc2ccc(S(N)(=O)=O)cc2)C(C)C)cc1 (stereo not drawn)	6	-1	14*	9
CC1Cc2ccccc2N1S(=O)(=O)c1cccc(C(=O)NCc2ccco2)c1 (stereo not drawn)	-1	3	3	3
CCc1ccc(C(=O)Nc2ccc(OC)c(S(=O)(=O)N3CCOCC3)c2)cc1	2	3	3	-2
Cc1cccc(N2CCN(C(=O)c3ccc4nc[nH]c4c3)CC2)c1C	-3	0	2	8
O=C(COc1cccc(Cl)c1)Nc1nc(-c2ccc(S(=O)(=O)N3CCOCC3)cc2)cs1	-16	/	/	/
CCOc1ccc(NC(=O)CSc2nnc(Cn3cnc4ccccc43)n2C)cc1	3	-6	1	-3
C#CCOCCOCCOCCNc1nc(N2CCN(C(=O)CCCCCCCCCCNC(=O)[C@H](CCCCN)n3cc(CCCC(=O)O)nn3)CC2)nc(N2CCN(C(=O)CCCCCCCCCCNC(=O)[C@H](CCCN=C(N)N)n3cc(C[C@@H](C)CC)nn3)CC2)n1	26*	20	-15	5
